We go through seven molecules from PubChem BioAssay.

Experiment [1] is described as follows: blockers of polyQ-driven CASP3 activation – cell-based (AID 1583). As to conditions: polyglutamine-induced caspase-3 activation, cell assay; stronger effect = higher value;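 tested at 10 µM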.
Experiment [2] in a line: yeast 75Q aggregation reduction – 75Q-TubU reporter (AID 1593). As to conditions: Yeast 75Q polyglutamine aggregation reporter.
A short description of experiment [3]: restoration of touch response, mutant HTT neurons – whole organism, C. elegans mechanosensory neurons, N-terminal huntingtin (AID 1599). As to conditions: C. elegans polyQ-huntingtin mechanosensory neurons, stronger effect = higher value.
Experiment [4] in a line: blockers of cytochrome c efflux from mitochondria – biochemical, purified mitochondria (AID 1603).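 Further: mouse liver mitochondria challenged with calcium chloride; signal normalized to the plate average as 100%.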 As to conditions: stronger effect = lower value.
The nature of experiment [5]: polyglutamine aggregate formation blockers (AID 1604). The note with it: polyglutamine-induced protein aggregation inhibition assay; stronger effect = higher value; tested at 2.5 µM.
The nature of experiment [6]: glutamate transport activators, MN-1 cells, MN-1 cell line (AID 1612).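 Further: tested at 1 µM final; 0% = mean of DMSO vehicle wells on each plate; positive means more glutamate uptake than control and negative means less.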 The note with it: MN-1 motor neuron cells, stronger effect = higher value.
Experiment [7] can be described thus: GFP-Q80 aggregate reduction, neuronal-like cells, cell-based, NGF-treated PC12, GFPQ80 (AID 1614).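 Further: lower means fewer inclusions and 0 means no inclusions at all.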 The note with it: PC12 NGF-treated GFP-polyQ80 inclusion reduction.
Experiment [8] is described as follows: 75Q-TubH aggregate inhibition, S. cerevisiae, yeast (AID 1616). As to conditions: S. cerevisiae 75Q-TubH polyglutamine aggregation suppression; stronger effect = higher value.
The nature of experiment [9]: P. berghei load reduction in hepatocytes – cell-based, HepG2, luciferase luminescence, HepG2 viability, primary screen (AID 624349).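 Further: 100% = mean of DMSO negative control wells on the same plate.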 The note with it: P. berghei liver stage in HepG2, luciferase luminescence, concentration not given here; parasite load remaining: stronger effect = lower value; viability: measured here: HepG2 viability without parasites.
Experiment [10] can be described thus: EMT-state selective cytotoxicity in co-culture – imaging, PC-3E GFP, TEM4-18 mCherry, primary screen (AID 1345086;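 active means compounds killing one labelled cell type while sparing the other, by normalised counts and ratio limits, not self-fluorescent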;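 on all read-outs here: cells exposed to compound for 72 h before imaging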;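 on red/green cell ratio (normalised): normalised mesenchymal count divided by normalised epithelial count so high means epithelial killing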). As to conditions: PC-3E GFP / TEM4-18 mCherry co-culture, imaging cell counts, at 1 µM; for red/green cell ratio (normalised): actives lie on both sides, counts scaled to control wells, 1 = unselective.
The nature of experiment [11]: viability loss with induced miR-34 in A549 – imaging, A549 dox-inducible miR-34, nuclei and caspase counts, primary screen (AID 1347080;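 active means compounds whose cell count with miR-34 switched on is under 0.7 times the count with it off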). As to conditions: A549 miR-34 inducible, Hoechst nuclei count, 48 h.
Experiment [12] concerns the target NAD(+) hydrolase SARM1 (Homo sapiens) (UniProt Q6SZW1). In words: blocking NAD cleavage by SARM1 SAM-TIR – cell lysate, NAD-Glo luminescence (AID 1508614;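 active means compound whose remaining NAD level is above about 45 nM, limit read from the data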). The note with it: SAM-TIR HEK293T lysate NADase, at 1 µM, stronger effect = higher value.
The target of experiment [13] is Mitogen-activated protein kinase 7 (Homo sapiens) (UniProt Q13164). In words: Gal4-ERK5 driven luciferase induction – cell-based, HTS, primary screen (AID 1508626;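 active means luciferase signal above three times the same-plate solvent-only control wells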;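 further: luciferase driven by Gal4-ERK5 fusion binding five Gal4 sites before minimal TATA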). As to conditions: HeLa Gal4-ERK5 transactivation, 18 h, at 5 µM, stronger effect = higher value.
A short description of experiment [14]: galactose survival enhancers in mitochondrial complex I cybrids – cell-based, galactose medium, ATP luminescence, primary screen (AID 1645843;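 active means z-score of at least 1.8 in each of two replicates, scored against plate mean and spread of sample wells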;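 further: positive z means more ATP and so rescue of galactose-driven cybrid death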). As to conditions: complex I mutant cybrid cells, 72 h, stronger effect = higher value.
[15] abbreviates: measured here: epithelial PC-3E GFP cell survival.
The mark [16] stands for this setting: measured here: mesenchymal TEM4-18 mCherry cell survival.
Where [17] appears, read: stronger effect = lower value, cell number ratio, induced over uninduced.
Setting [18] is: measured here: relative caspase fold change +Dox/-Dox.
[19] abbreviates: measured here: total cells with miR-34 induction, stronger effect = lower value.
[20] abbreviates: measured here: total cells without miR-34 induction.

Several values for one entry are separate records, joined by “and”; a condition that tells them apart may be missing. Identical values can stand only once. For part of these data: Measured potencies and affinities stand elsewhere. Activity calls are given as the source filed them. Unless noted, no stated cut-off is given here; in the data, active means parasite load remaining mostly below about 12% (no sharp cut-off); inactive means mostly above about 10%.

Sequence of NAD(+) hydrolase SARM1 (Homo sapiens) (Q6SZW1 whole entry, looked up, the tested form may be a part): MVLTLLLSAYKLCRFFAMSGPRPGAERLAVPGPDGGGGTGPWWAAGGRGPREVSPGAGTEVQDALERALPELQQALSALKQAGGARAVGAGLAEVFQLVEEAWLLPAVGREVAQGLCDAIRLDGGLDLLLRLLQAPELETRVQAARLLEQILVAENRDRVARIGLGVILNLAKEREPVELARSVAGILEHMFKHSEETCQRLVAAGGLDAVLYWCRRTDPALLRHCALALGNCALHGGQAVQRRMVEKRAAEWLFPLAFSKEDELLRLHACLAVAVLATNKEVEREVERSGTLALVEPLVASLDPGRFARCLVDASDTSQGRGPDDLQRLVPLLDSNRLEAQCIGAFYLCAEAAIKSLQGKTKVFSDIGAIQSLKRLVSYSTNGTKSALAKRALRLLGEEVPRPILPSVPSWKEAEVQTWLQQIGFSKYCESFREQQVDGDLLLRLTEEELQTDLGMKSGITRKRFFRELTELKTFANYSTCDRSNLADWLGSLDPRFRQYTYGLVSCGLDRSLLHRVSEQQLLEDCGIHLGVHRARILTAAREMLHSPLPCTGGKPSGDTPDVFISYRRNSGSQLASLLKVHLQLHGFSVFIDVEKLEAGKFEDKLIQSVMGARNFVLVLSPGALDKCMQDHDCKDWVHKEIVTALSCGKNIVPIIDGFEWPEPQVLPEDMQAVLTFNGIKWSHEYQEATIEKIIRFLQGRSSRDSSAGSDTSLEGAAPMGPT
Sequence of Mitogen-activated protein kinase 7 (Homo sapiens) (Q13164 whole entry, looked up, the tested form may be a part): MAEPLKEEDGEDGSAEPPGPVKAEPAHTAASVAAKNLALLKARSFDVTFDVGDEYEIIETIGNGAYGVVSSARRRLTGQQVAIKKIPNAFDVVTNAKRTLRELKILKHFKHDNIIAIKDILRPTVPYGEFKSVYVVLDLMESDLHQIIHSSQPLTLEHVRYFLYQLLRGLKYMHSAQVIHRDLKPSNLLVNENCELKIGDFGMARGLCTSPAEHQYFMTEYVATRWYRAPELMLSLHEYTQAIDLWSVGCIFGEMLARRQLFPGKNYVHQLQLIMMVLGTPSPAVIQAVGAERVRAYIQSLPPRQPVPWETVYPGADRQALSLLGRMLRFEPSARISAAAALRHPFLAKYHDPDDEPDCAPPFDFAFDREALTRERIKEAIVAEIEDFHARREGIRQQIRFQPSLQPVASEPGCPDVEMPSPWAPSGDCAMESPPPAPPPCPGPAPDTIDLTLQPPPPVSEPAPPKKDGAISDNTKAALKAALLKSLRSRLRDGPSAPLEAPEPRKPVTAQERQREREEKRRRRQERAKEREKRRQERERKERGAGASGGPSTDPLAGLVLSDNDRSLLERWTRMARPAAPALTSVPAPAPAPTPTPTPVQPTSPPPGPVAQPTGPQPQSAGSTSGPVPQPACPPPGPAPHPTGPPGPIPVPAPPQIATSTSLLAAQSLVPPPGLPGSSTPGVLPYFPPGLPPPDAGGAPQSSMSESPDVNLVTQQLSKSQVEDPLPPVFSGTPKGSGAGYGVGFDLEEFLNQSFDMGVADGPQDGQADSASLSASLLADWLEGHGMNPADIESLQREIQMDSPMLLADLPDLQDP

In the case of `C[C@@H]1CC2C3CCC4=CC(=O)C=C[C@]4(C)[C@@]3(F)[C@@H](O)C[C@]2(C)[C@@]1(O)C(=O)COP(=O)(O)O` (stereo partly specified), the inhibition in experiment [1] was -13.7%. The score in experiment [2] was determined as 2.71. The molecule further had a rescue above control in experiment [3] of -9.5. In addition, the cytochrome c release ratio in experiment [4] is 0.74. In experiment [5], the inhibition of aggregation was determined as 70.1%. The glutamate uptake change in experiment [6] was found to be 6.45%. The molecule further came in with an inclusion score in experiment [7] of 2.5. The same molecule had an aggregation suppression score in experiment [8] of 1.87. In addition, the parasite load remaining in experiment [9] is 113% (inactive) and 77.9% (inactive). Moreover, the viability in [9] is 75.1% and 87%. Also, the red/green cell ratio (normalised) in experiment [10] was 1.5 (inactive). For the same molecule, the normalised cell number is 1.11 in experiment [10] (setting [15]) and 1.67 in [10] (setting [16]). In addition, the fold change in experiment [11] (setting [17]) was 0.847 (inactive); in experiment [11] (setting [18]) it was 1.88. The cell count was determined as 7240 in experiment [11] (setting [19]) and 8540 in [11] (setting [20]).

In the case of `FC(F)(F)COCC(F)(F)F`, the parasite load remaining in [9] is 45.8% (inactive). The viability in [9] was 107%. Also, in experiment [10], the red/green cell ratio (normalised) was 0.7 (inactive). Also, the values for the normalised cell number in [10] (setting [15]) and in experiment [10] (setting [16]) were 1.25 and 0.88, respectively. For the same molecule, the fold change in experiment [11] (setting [17]) is 0.879 (inactive); in experiment [11] (setting [18]), 0.825. In addition, the values for the cell count in [11] (setting [19]) and in experiment [11] (setting [20]) were 10400 and 11900, respectively. Also, the remaining NAD in [12] is 10 nM (inactive). Moreover, the luciferase signal in experiment [13] is 60 AU (inactive).

Take `CCOC(=O)COc1ccc2c(=O)cc(-c3ccccc3)oc2c1`: the red/green cell ratio (normalised) in [10] is 0.96 (inactive). Further, the figures for the normalised cell number in experiment [10] (setting [15]) and in experiment [10] (setting [16]) were 0.88 and 0.85, respectively. For the same molecule, the fold change in experiment [11] (setting [17]) was 0.922 (inactive); in experiment [11] (setting [18]) it was 0.974. For the same molecule, the cell count came out at 8170 in [11] (setting [19]) and 8860 in experiment [11] (setting [20]). In addition, the remaining NAD in [12] is 10 nM (inactive).

In the case of `CN[C@@H]1[C@H](OC2[C@H](O[C@H]3[C@H](O)[C@@H](O)[C@H](N=C(N)N)[C@@H](O)[C@@H]3N=C(N)N)O[C@@H](C)[C@]2(O)C=O)O[C@@H](CO)[C@H](O)[C@H]1O` (stereo partly specified), in experiment [1], the inhibition is 11%. Moreover, the score in experiment [2] worked out at 1.53. The rescue above control in experiment [3] came out at 0.21. In addition, the cytochrome c release ratio in experiment [4] turned out to be 1.12. This molecule had an inhibition of aggregation in experiment [5] of 65.1%. In [6], the glutamate uptake change stood at 10.8%. This molecule showed an inclusion score in experiment [7] of 1.5. The aggregation suppression score in [8] came out at 1.33. Also, in experiment [9], the parasite load remaining was 83% (inactive) and 43.9% (inactive). In experiment [9], the viability was 71.2% and 98.6%. In experiment [10], the red/green cell ratio (normalised) was 1.2 (inactive). Moreover, the normalised cell number in experiment [10] (setting [15]) turned out to be 1.02; in experiment [10] (setting [16]) it was 1.22. In addition, the fold change was 0.885 (inactive) in experiment [11] (setting [17]) and 2.64 in [11] (setting [18]). Also, the results for the cell count in experiment [11] (setting [19]) and in experiment [11] (setting [20]) were 11600 and 13100, respectively.

For `CCC1(C)OC(=O)N(C)C1=O` (stereo unspecified), the red/green cell ratio (normalised) in experiment [10] is 0.84 (inactive). Also, the values for the normalised cell number in experiment [10] (setting [15]) and in experiment [10] (setting [16]) were 1.08 and 0.91, respectively. Moreover, the fold change in experiment [11] (setting [17]) was 0.92 (inactive); in experiment [11] (setting [18]), 0.865. In addition, the cell count in experiment [11] (setting [19]) came to 7860; in experiment [11] (setting [20]), 8540. In experiment [12], the remaining NAD is 10 nM (inactive). In experiment [13], the luciferase signal is 16 AU (inactive).

`C#C[C@]1(O)CCC2C3CCc4cc(O)ccc4C3CC[C@@]21C` (stereo partly specified): in experiment [1], the inhibition turned out to be 15.5%. The molecule also came in with a score in experiment [2] of 0.67. The molecule further had a rescue above control in [3] of -11.3. Moreover, the cytochrome c release ratio in experiment [4] was determined as 1.15. Moreover, the inhibition of aggregation in experiment [5] came to 38.1%. Also, the glutamate uptake change in experiment [6] is -12.7%. Also, the aggregation suppression score in [8] worked out at 0.484. Further, the parasite load remaining in experiment [9] was 88.3% (inactive) and 66.4% (inactive). In experiment [9], the viability was 76.2% and 99.2%. The red/green cell ratio (normalised) in experiment [10] is 0.98 (inactive). Further, the normalised cell number in [10] (setting [15]) came to 1.1; in experiment [10] (setting [16]), 1.07. The fold change is 1.12 (inactive) and 1.01 (inactive) in [11] (setting [17]); 1.15 and 1.03 in experiment [11] (setting [18]). The cell count in experiment [11] (setting [19]) is 5370 and 6100; in experiment [11] (setting [20]), 4780 and 6050. The z-score in [14] was -0.545 (inactive).

In the case of `COC(=O)C1[C@H]2C[C@H]3c4[nH]c5ccccc5c4CCN3C[C@@H]2CC[C@@H]1O` (stereo partly specified), the inhibition in experiment [1] was -35.1%. For the same molecule, the score in experiment [2] is 1.22. In experiment [3], this molecule showed a rescue above control of 15.8. The cytochrome c release ratio in experiment [4] worked out at 0.69. In experiment [5], this molecule yielded an inhibition of aggregation of 9.99%. Further, the glutamate uptake change in experiment [6] was -7.18%. In addition, in experiment [7], the inclusion score came to 2. Moreover, the aggregation suppression score in [8] is 1.41. Further, the parasite load remaining in experiment [9] was 81.2% (inactive) and 40.6% (inactive). The viability in experiment [9] was 73.2% and 95.3%. Besides, in experiment [10], the red/green cell ratio (normalised) is 1.01 (inactive). The normalised cell number in experiment [10] (setting [15]) was determined as 1.03; in experiment [10] (setting [16]), 1.04. Besides, the figures for the fold change in experiment [11] (setting [17]) and in experiment [11] (setting [18]) were 0.924 (inactive) and 3.3, respectively. For the same molecule, the cell count was 12100 in [11] (setting [19]) and 13100 in experiment [11] (setting [20]).

As a reminder, the inhibition is the relative decrease from the control value, in per cent. Usually viability stands for a read-out of living cells in per cent, often relative to untreated cells.
